Reference: PubChem BioAssay (Tox21)
Several values for one entry are separate records, joined by “and”; a condition that tells them apart may be missing. Equal entries are not always repeated. Results filed as inconclusive are left out. A call without a number means that no potency is given here. Some compounds were tested as several samples or in several runs, with calls that do not always agree. Activity calls are given as the source filed them. Unless noted, calls follow the shape of the dose curve; as a rule, active = well fitted curve in the direction sought with a large enough effect in the repeat runs; inconclusive = weak or mixed curves; inactive = no such curve, though single readings can be large; an effect the other way counts as inactive or inconclusive.

Legend:
[1] = biological target: Progesterone receptor (Homo sapiens) (UniProt P06401); assay: qHTS assay to identify small molecule agonists of the progesterone receptor (PR) signaling pathway (AID 1346784; calls by dose curve; also: nearly all actives have a fitted effect of over 30% in size; also: potency is read from the fitted curve at half-maximal effect)
Sequence of Progesterone receptor (Homo sapiens) (P06401 whole entry, looked up): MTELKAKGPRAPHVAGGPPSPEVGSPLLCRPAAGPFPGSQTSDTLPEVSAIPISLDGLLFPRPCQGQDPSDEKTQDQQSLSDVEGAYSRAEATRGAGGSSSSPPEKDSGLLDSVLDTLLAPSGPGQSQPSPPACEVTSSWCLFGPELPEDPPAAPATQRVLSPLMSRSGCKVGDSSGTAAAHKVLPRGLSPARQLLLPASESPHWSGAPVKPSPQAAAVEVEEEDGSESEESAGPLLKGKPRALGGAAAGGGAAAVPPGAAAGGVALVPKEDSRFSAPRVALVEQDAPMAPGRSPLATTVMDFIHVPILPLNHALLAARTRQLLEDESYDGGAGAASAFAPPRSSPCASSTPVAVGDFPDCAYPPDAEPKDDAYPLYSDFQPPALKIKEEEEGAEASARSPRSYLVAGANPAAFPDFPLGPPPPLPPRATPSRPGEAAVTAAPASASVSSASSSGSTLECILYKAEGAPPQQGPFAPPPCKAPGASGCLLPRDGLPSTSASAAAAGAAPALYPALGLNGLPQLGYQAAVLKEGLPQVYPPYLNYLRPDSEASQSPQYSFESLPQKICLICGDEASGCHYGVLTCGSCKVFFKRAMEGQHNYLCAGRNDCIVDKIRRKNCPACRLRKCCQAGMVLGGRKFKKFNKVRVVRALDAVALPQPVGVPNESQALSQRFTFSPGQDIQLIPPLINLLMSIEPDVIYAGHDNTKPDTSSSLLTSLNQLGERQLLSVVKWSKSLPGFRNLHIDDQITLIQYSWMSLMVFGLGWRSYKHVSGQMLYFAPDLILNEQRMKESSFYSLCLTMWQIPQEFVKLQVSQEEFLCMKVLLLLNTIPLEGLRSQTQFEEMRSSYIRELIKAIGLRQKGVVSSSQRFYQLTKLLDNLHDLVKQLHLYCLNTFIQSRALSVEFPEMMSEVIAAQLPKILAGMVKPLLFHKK
Outline: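 Cells (PR-UAS-bla HEK 293T, GripTite) were plated in assay medium containing 2% charcoal-stripped FBS and incubated 6 hr. Test compounds in DMSO were added for 16 hr at 37C. FRET substrate was then loaded for 2 hr at room temperature before fluorescence reading.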

[2] = biological target: Progesterone receptor (Homo sapiens) (UniProt P06401); assay: qHTS assay to identify small molecule antagonists of the progesterone receptor (PR) signaling pathway (AID 1346795; active = well fitted inhibition curve with a large enough effect in the signal ratio in the repeat runs, not every such curve was filed as active; the % refers to the signal ratio)
Outline: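 Antagonist mode: compounds tested against 1 nM (final) promegestone stimulation in HEK293T cells expressing PR-UAS-bla reporter, 16 hr at 37C, 5% CO2; beta-lactamase activity detected via B/G FRET substrate after 2 hr at room temperature.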

[3] = qHTS assay to identify small molecule antagonists of the progesterone receptor (PR) signaling pathway - cell viability counter screen (AID 1346798); also: series mostly up to about 92 µM; nearly all actives have a fitted effect of over 50% in size
Outline: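 Counter screen for cytotoxicity: viability of PR-UAS-bla HEK293T cells was measured with CellTiter-Glo luminescence following 16 hr compound exposure in the presence of R5020.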

[4] = qHTS assay to identify small molecule agonists of the progesterone receptor (PR) signaling pathway - cell viability counter screen (AID 1346799; calls by dose curve; also: nearly all actives have a fitted effect of over 45% in size; also: potency is read from the fitted curve at half-maximal effect)
Outline: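 Cells (PR-UAS-bla HEK293T) are plated at 3,000/well in 2% charcoal-stripped FBS medium, rested 6 hr, dosed and incubated 16 hr at 37C. CellTiter-Glo is then added and luminescence measured after 30 min at room temperature.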

[5] = qHTS assay to identify small molecule antagonists of the TGF-beta/Smad signaling pathway - cell viability counter screen (AID 1346824); also: nearly all actives have a fitted effect of over 50% in size
Outline: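 Cytotoxicity counter-screen run in the same wells as the beta-lactamase Smad reporter read: CellTiter-Glo luminescence after 30 min at room temperature. HEK 293T SBE-bla cells had 5 hr compound exposure at 37 C with TGF-beta1 (0.25 ng/mL stock).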

[6] = qHTS assay to identify small molecule agonists of the TGF-beta/Smad signaling pathway - cell viability counter screen (AID 1346829); also: nearly all actives have a fitted effect of over 45% in size; also: potency is read from the fitted curve at half-maximal effect
Outline: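 Same-well cytotoxicity: CellTiter-Glo added after the 2 hr room-temperature beta-lactamase substrate step, luminescence measured 30 min later; cells had 5 hr of compound at 37 C.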

[7] = qHTS assay to identify small molecule agonists of the TGF-beta/Smad signaling pathway (AID 1346859; active = well fitted activation curve with a large enough effect in the signal ratio in the repeat runs, not every such curve was filed as active; the % refers to the signal ratio; also: series mostly up to about 77 µM)
Outline: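 Reporter line: HEK 293T with stably integrated SBE-controlled beta-lactamase. Compound exposure lasts 5 hr at 37 C and 5% CO2; substrate loading follows for 2 hr at room temperature, with emission read at 460 and 530 nm.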

[8] = Human pregnane X receptor (PXR) small molecule agonists, qHTS cell viability counter screen (AID 1346977); also: nearly all actives have a fitted effect of over 50% in size; also: potency is read from the fitted curve at half-maximal effect
Outline: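 Cytotoxicity counter screen run in the same wells as the PXR luciferase assay, using PXR-Luc HepG2 cells in charcoal-stripped serum medium. Viability: CellTiter-Fluor fluorescence after 24hr compound treatment.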

[9] = Caspase-3/7 induction in HepG2 cells by small molecules, qHTS assay (AID 1346978); also: nearly all actives have a fitted effect of over 15% in size
Outline: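 Caspase-3/7 induction was measured by Caspase-Glo 3/7 luminescence (30 min, room temperature) after a 17 hr compound exposure of wild-type HepG2 cells seeded at 2,000 per well and pre-incubated 5 hr.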

[10] = Caspase-3/7 induction in CHO-K1 cells by small molecules, qHTS cell viability counter screen (AID 1346979); also: nearly all actives have a fitted effect of over 35% in size; also: potency is read from the fitted curve at half-maximal effect
Outline: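 Cytotoxicity counter screen run in parallel with the caspase-3/7 assay: CHO-K1 cells, 16hr compound treatment at 37C, then CellTiter-Fluor for 1hr before fluorescence reading.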

[11] = Caspase-3/7 induction in CHO-K1 cells by small molecules, qHTS assay (AID 1346980); also: nearly all actives have a fitted effect of over 15% in size
Outline: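 Luminescent Caspase-Glo 3/7 read (30min, room temperature) quantified apoptosis induction. Cells were wild-type CHO-K1, treated with compound for 17hr at 37 C and 5% CO2.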

[12] = Caspase-3/7 induction in HepG2 cells by small molecules, qHTS cell viability counter screen (AID 1346981); also: nearly all actives have a fitted effect of over 30% in size; also: potency is read from the fitted curve at half-maximal effect
Outline: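 Steps: seed 2,000 HepG2 cells per well; incubate 5 hr at 37 C; pin-add compounds in DMSO; incubate 16 hr; add CellTiter-Fluor; after 1 hr at 37 C and 5% CO2, read fluorescence.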

[13] = biological target: Nuclear receptor subfamily 1 group I member 2 (Homo sapiens) (UniProt O75469); assay: Human pregnane X receptor (PXR) small molecule agonists, qHTS assay (AID 1346982); also: nearly all actives have a fitted effect of over 35% in size; also: potency is read from the fitted curve at half-maximal effect
Sequence of Nuclear receptor subfamily 1 group I member 2 (Homo sapiens) (O75469 whole entry, looked up): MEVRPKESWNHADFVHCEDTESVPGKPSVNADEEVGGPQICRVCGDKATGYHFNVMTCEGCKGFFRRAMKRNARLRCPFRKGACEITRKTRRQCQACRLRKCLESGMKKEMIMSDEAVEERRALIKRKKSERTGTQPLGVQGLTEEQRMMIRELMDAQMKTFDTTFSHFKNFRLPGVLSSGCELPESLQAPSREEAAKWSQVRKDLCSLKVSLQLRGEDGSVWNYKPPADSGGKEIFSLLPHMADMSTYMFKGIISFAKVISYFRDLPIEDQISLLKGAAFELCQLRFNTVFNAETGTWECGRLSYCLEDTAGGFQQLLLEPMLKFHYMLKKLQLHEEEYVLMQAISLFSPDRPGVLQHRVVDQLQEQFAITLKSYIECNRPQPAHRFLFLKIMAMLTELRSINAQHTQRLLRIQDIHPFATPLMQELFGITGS
Outline: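 Agonist mode qHTS: PXR-Luc HepG2 cells plated 5 hr before DMSO-dissolved compounds were pinned in, cultured 24 hr at 37 C, 5% CO2; ONE-Glo luminescence readout.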

[14] = biological target: Nuclear receptor subfamily 1 group I member 2 (Rattus norvegicus) (UniProt Q9R1A7); assay: Rat pregnane X receptor (rPXR) activation by small molecules, qHTS assay (AID 1346983); conditions: rPXR luciferase reporter cells, One-Glo luminescence, 24 h; stronger effect = higher value; also: nearly all actives have a fitted effect of over 20% in size
Sequence of Nuclear receptor subfamily 1 group I member 2 (Rattus norvegicus) (Q9R1A7 whole entry, looked up): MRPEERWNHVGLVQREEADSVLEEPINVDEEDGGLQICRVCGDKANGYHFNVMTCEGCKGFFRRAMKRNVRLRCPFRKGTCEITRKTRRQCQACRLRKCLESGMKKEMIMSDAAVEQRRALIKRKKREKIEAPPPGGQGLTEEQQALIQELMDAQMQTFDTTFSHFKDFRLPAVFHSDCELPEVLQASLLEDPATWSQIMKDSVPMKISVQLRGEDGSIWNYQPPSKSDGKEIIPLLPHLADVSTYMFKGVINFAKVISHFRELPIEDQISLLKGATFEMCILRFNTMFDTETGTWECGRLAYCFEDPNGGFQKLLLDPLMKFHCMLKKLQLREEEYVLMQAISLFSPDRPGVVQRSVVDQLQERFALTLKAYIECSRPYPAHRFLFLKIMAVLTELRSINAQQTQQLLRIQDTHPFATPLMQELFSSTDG
Outline: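 Luminescent readout (One-Glo luciferase, 30 min room temperature) followed 24 hr compound treatment at 37 C of rPXR cells plated 2,000 per well and preincubated 5hr; qHTS format with compounds delivered in DMSO.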

[15] = biological target: Nuclear receptor subfamily 1 group I member 2 (Homo sapiens) (UniProt O75469); assay: CYP3A4 induction through human pregnane X receptor (PXR) by small molecules, qHTS assay (AID 1346984); also: nearly all actives have a fitted effect of over 40% in size
Outline: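 Steps: seed DPX-2 cells, 5 hr at 37C; pin-transfer compounds; 24 hr at 37C; add Luciferin-IPA (3uM final), 3 hr at 37C; add One-Glo, 30 min RT; read luminescence.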

[16] = biological target: Nuclear receptor subfamily 1 group I member 2 (Homo sapiens) (UniProt O75469); assay: Human pregnane X receptor (PXR) activation by small molecules, qHTS assay (AID 1346985); also: nearly all actives have a fitted effect of over 40% in size
Outline: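 DPX-2 cells (HepG2 co-transfected with a PXR response element and a CYP3A4-promoter luciferase construct) were seeded at 2,000 per well, rested 5 hr at 37C, then exposed to DMSO-dissolved compounds for 24 hr. Activation was read as luciferase luminescence.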

[17] = biological target: Cytochrome P450 2D6 (Homo sapiens) (UniProt P10635); assay: Cytochrome P450 Family 2 Subfamily D Member 6 (CYP2D6) small molecule antagonists: luciferase reporter qHTS assay (AID 1671196); also: nearly all actives have a fitted effect of over 50% in size; also: potency is read from the fitted curve at half-maximal effect
Sequence of Cytochrome P450 2D6 (Homo sapiens) (P10635 whole entry, looked up): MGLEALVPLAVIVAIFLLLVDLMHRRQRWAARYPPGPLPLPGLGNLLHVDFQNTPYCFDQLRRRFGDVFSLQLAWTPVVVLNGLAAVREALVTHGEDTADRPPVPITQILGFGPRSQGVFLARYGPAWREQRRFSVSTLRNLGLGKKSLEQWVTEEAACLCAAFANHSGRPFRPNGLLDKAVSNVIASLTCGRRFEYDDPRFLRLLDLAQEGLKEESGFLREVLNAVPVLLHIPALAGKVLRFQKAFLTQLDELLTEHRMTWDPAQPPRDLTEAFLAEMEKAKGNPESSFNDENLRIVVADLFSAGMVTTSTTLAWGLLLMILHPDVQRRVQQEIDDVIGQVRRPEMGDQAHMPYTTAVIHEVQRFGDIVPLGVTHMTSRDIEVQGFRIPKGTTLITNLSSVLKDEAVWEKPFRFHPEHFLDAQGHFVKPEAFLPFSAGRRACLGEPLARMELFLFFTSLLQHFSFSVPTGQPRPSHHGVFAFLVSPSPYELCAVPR
Outline: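 P450-Glo format: CYP2D6 converts a proluciferin substrate to luciferin in an NADPH-driven reaction lasting 1 h at room temperature. Light output, proportional to CYP2D6 activity, reflects interference by test chemicals.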

[18] = biological target: Cytochrome P450 2C19 (Homo sapiens) (UniProt P33261); assay: Cytochrome P450 Family 2 Subfamily C Member 19 (CYP2C19) small molecule antagonists: luciferase reporter qHTS assay (AID 1671197); also: nearly all actives have a fitted effect of over 65% in size; also: potency is read from the fitted curve at half-maximal effect
Sequence of Cytochrome P450 2C19 (Homo sapiens) (P33261 whole entry, looked up): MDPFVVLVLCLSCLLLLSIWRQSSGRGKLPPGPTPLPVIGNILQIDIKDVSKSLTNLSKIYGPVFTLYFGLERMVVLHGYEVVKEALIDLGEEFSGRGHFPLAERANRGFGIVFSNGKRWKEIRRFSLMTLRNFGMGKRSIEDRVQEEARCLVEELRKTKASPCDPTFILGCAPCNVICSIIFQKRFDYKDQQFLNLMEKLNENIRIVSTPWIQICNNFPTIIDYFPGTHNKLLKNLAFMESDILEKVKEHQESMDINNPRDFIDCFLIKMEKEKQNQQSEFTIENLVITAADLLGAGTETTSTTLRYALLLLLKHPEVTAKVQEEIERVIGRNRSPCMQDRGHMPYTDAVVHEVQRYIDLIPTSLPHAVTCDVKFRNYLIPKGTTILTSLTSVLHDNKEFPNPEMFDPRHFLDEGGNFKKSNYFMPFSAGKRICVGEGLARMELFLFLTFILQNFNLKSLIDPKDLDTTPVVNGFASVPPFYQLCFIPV
Outline: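 Quantitative high-throughput screen of the Tox21 library using CYP2C19 with proluciferin substrate. Reaction: NADPH regeneration, 37C, 1 h, after 10 min compound preincubation at room temperature. Readout: luminescence.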

[19] = biological target: Thyrotropin-releasing hormone receptor (Homo sapiens) (UniProt P34981); assay: qHTS assay to identify small molecule antagonists of the thyrotropin-releasing hormone receptor (TRHR) signaling pathway (AID 1346877; active = well fitted inhibition curve with a large enough effect in the repeat runs, not every such curve was filed as active; also: series mostly up to about 51 µM)
Sequence of Thyrotropin-releasing hormone receptor (Homo sapiens) (P34981 whole entry, looked up): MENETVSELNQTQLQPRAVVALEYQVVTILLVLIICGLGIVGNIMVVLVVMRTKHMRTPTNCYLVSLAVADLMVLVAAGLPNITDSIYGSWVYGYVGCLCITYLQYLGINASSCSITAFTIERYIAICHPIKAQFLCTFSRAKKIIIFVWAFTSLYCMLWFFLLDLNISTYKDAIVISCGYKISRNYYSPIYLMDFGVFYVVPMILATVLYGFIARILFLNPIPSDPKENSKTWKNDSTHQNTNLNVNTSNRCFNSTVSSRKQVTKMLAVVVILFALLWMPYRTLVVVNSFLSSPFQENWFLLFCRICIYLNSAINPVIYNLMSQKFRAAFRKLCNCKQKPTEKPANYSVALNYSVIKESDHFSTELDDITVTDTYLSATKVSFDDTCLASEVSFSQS
Outline: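 Cells (TRHR-HEK293) are plated and kept 18 h at 37 °C/5% CO2. A calcium-sensitive dye is added for 2 h, compound follows for 5 min at room temperature, and TRH is then given at 1 nM final.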

[20] = biological target: Thyrotropin-releasing hormone receptor (Homo sapiens) (UniProt P34981); assay: qHTS assay to identify small molecule agonists of the thyrotropin-releasing hormone receptor (TRHR) signaling pathway (AID 1346891; calls by dose curve;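 also: HEK293 cells expressing TRHR with calcium dye readout; series mostly up to about 58 µM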)
Outline: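 Cells: TRHR-Hek293, seeded and incubated 18 h. Dye loading: 2 h at 37 °C. Compound added from DMSO stock by pin tool. Read-out: kinetic calcium fluorescence over 3 min.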

SMILES	Potency [1]	outcome [2]	Potency [3]	Potency [4]	outcome [5]	Potency [6]	outcome [7]	Potency [8]	Potency [9]	Potency [10]	outcome [11]	Potency [12]	Potency [13]	max activation [14]	outcome [15]	Potency [16]	Potency [17]	Potency [18]	outcome [19]	outcome [20]
Nc1ccc(C(=O)O)cc1	inactive	inactive	inactive	inactive	inactive	inactive	inactive	inactive	inactive	inactive	inactive	inactive	inactive	-4.61% (inactive)	inactive	inactive	inactive	inactive		
O=c1ccc2ccccc2o1	inactive	inactive	inactive	inactive	inactive	inactive	inactive	inactive	inactive	inactive	inactive	inactive	inactive		inactive	inactive	inactive	inactive		
CCCCC(CC)COC(=O)/C=C/c1ccc(OC)cc1 (centres undefined)	inactive		inactive	inactive	inactive	inactive	inactive	inactive	inactive	inactive	inactive	inactive	inactive		inactive	inactive	inactive	39.8 µM (active) and 25.2 µM (active) and 24.5 µM (active)	inactive	inactive
Nc1ccc(O)c(C(=O)O)c1	inactive	inactive	inactive	inactive	inactive	inactive	inactive	inactive	inactive		inactive	inactive	inactive					79 µM (active) and 31.7 µM (active) and inactive	inactive	inactive
O=C(O)c1cc(N=Nc2ccc(S(=O)(=O)Nc3ccccn3)cc2)ccc1O	inactive	inactive	inactive	inactive	inactive	inactive	inactive	39.8 µM (active)	inactive	34.5 µM (active) and 54.5 µM (active) and 26.6 µM (active)	inactive	27.4 µM (active) and 48.6 µM (active) and 23.7 µM (active)	inactive	-4.4% (inactive)	inactive	inactive	inactive	56.6 µM (active) and inactive		
OC(Cn1cncn1)(Cn1cncn1)c1ccc(F)cc1F	inactive	inactive	inactive	inactive	inactive	inactive	inactive	inactive		inactive	inactive	inactive	inactive	-1.17% (inactive)	inactive	inactive	22.7 µM (active) and inactive			
O=C(O)c1cccc([N+](=O)[O-])c1	inactive	inactive	inactive	inactive	inactive	inactive	inactive	inactive	inactive	inactive	inactive	inactive					inactive	inactive	inactive	inactive
c1ccc2[nH]ccc2c1				26.9 µM (active) and inactive	inactive	42.9 µM (active) and inactive	inactive	17.8 µM (active) and inactive	inactive	6.01 µM (active) and inactive	inactive	inactive	inactive	-4.01% (inactive)	inactive	inactive	inactive	49.4 µM (active) and inactive	inactive	inactive
Cc1ccc(O)cc1	inactive	inactive	inactive	inactive	inactive	inactive	inactive		inactive	inactive	inactive	inactive							inactive	inactive
O=S(=O)(O)NC1CCCCC1	4.12 µM (active) and inactive	inactive	inactive	inactive	inactive	inactive	inactive	inactive	inactive	inactive	inactive	inactive		-1.36% (inactive)						
O=C(c1ccccc1)c1ccccc1	inactive	inactive	inactive	inactive		inactive	inactive	inactive	inactive	inactive	inactive	inactive								
NC(N)=NC(=O)c1nc(Cl)c(N)nc1N	inactive	inactive	inactive	inactive	inactive	inactive	inactive		inactive	inactive	inactive	inactive	69 µM (active) and 50.4 µM (active) and inactive				inactive	inactive	inactive	inactive
CCC1(c2ccccc2)C(=O)NCNC1=O	inactive	inactive	inactive	inactive	inactive	inactive	inactive	inactive	inactive	inactive	inactive	inactive	inactive				inactive	inactive		
O=C(C1CCCCC1)N1CC(=O)N2CCc3ccccc3C2C1 (centres undefined)	inactive	inactive	inactive	inactive	inactive	inactive		inactive	inactive	inactive	inactive	inactive	30.6 µM (active)				inactive	7.95 µM (active) and 17.8 µM (active) and 9.77 µM (active)	inactive	inactive
O=C1NC(=O)c2ccccc21	inactive	inactive	inactive	inactive	inactive	inactive	inactive	inactive	inactive	inactive	inactive	inactive	inactive and 31.4 µM (active)				inactive	inactive		
